The text below walks through data of ChEMBL document CHEMBL3988442, “University of Dundee, Small-Polar-MMV Screening Library” (2021).

Out of some 48,000 compounds screened, about 13,000 (27%) showed an effect of 50% or more. This is one part of the list.

In this assay the test system is Wolbachia pipientis. The assay is described as follows: Anti-Wolbachia Cell-Based Screen. Format: functional. More on the design: scale not given: in the data most compounds retested in dose-response had high values. Particulars: 5 µM.
For the compound `C[C@@H]1CN(CC(C)(C)N2CCCCC2)C[C@@]1(O)C1CC1`, the “Percent Effect” value amounted to 17.38%.
The value for `CCCc1cc(NC2CCc3ncnn3C2)n2ncnc2n1` (configuration not stated) was -15.24%; that for `CCN1CC2(CCC1=O)CCN(c1ccc(C(C)=O)cn1)CC2` was 0.06704%.
For the compound `CC(C)c1nc(CN(C)C2CCN(CCc3ccncc3)C2)no1` (configuration not stated), the “Percent Effect” value was 78.23%.
The value for `Cn1nc(C(=O)NCc2ccccn2)c2c1CCS(=O)(=O)C2` was 2.968%.
For `c1nc(N2CCCC(Cn3cncn3)C2)c2sccc2n1` (configuration not stated), the “Percent Effect” value is reported as 164.6%.
For `Cc1cnn(CC2CCCN2C(=O)c2cc3ccccc3[nH]c2=O)c1` (configuration not stated), the “Percent Effect” value is on record as -0.3129%.
For the compound `Cc1cc(C)n(CC2CCCCN2CC(=O)Nc2c(C)n[nH]c2C)n1` (configuration not stated), the “Percent Effect” value was 1.6%.
Turning to `COC(=O)C1CCCN1C(=O)c1ccc(Cl)cc1F` (configuration not stated), the “Percent Effect” value is given as 16.38%.
Under `COc1ccc(OC2CCN(C(=O)c3ccc(C(C)=O)s3)CC2)cc1` stands -8.42%.
The value for `CNC(=O)NC(=O)CN1CCN(CC(F)(F)F)CC1(C)C` was -1.445%; that for `CCc1nc(C2CCCN2Cc2noc(Cc3ccccc3)n2)no1` (configuration not stated) was -2.758%; that for `c1nc2c(c(NC3COC4(CCCC4)C3)n1)CCNCC2` (configuration not stated) was 100.1%.
Under `Cc1ccc(-c2nc(CNCC3CN(C)CCO3)co2)cc1` (configuration not stated) stands 108.3%; under `COc1cccc(OCC2CCCN(C(C)=O)C2)c1` (configuration not stated), -1.082%.
Take `CC1(C)CN(C(=O)c2cc(F)cc3[nH]cnc23)CCS1`: the “Percent Effect” value is on record as 94.05%.
In the case of `Cc1ccccc1C(=O)N1CC[C@@H](N2CCC(O)CC2)[C@H](O)C1`, the “Percent Effect” value is 2.362%.
As to `COCc1nc2ncc3c(=O)n(-c4ccc(OC)cc4)ccc3n2n1`, the “Percent Effect” value is 103.2%.
Under `CCc1nc2n(n1)CC(NCc1cc(OC)c3c(c1)OCCO3)CC2` (configuration not stated) stands 96.75%; under `Cc1ncsc1CCC(=O)N1CCN(CCn2cncn2)CC1`, -30.48%.
The value for `Cc1noc(C(C)N2CCN(c3ccc(C#N)cn3)CC2)n1` (configuration not stated) was 146.7%; that for `Cc1ccc(-c2cc(CN(CC(N)=O)CC(C)C)on2)cc1` was -24.63%; that for `CC(C)N(Cc1ccc(C(F)(F)F)nc1)Cc1cnn(C)c1` was 15.8%.
Regarding `C=C(C)COc1cccc(CNCCc2nc(N)cc(O)n2)c1`, the “Percent Effect” value turned out to be 6.733%.
For the compound `CC(C)CCC(=O)N1CCN(C(=O)c2ccc(-n3cccn3)cc2)CC1`, the “Percent Effect” value was -3.976%.
For `COc1cc(CC(O)CC#N)c(OC)c2c1OCO2` (configuration not stated), the “Percent Effect” value was -11.73%.
`Cc1cnn(CCCNC(=O)NCCC(=O)Nc2ccccc2)c1`: the “Percent Effect” value turned out to be 97.62%.
As to `Cn1ccnc1CN1CCOC[C@H]1c1nc(C(C)(C)C)co1`, the “Percent Effect” value is recorded as -3.783%.
As for `Cc1nc(C2CCNCC2)cc(N2CCOc3ccccc3C2)n1`, the “Percent Effect” value is given as -3.992%.
The value for `CCc1ccc2nc(C)cc(C(=O)N[C@@H]3C[C@@H](CO)N(C)C3)c2c1` was 90.46%; that for `CN(CCO)C(=O)Nc1ccn(-c2cccc(C(F)(F)F)c2)n1` was -1.058%.
Under `Cc1ncc(CN(Cc2ccccn2)Cc2ccccc2Cl)n1C.O=C(O)CC(O)(CC(=O)O)C(=O)O` stands 124.9%.
For `NS(=O)(=O)Cc1ccc(CNC(=O)NCC2CCOC2)cc1` (configuration not stated), the “Percent Effect” value was -4.862%.
The value for `CCN(CC)Cc1cc(C(=O)N2CCC3(CC2)NCCNC3=O)c(C)o1` was -9.012%; that for `CCc1nc(CN2CCCN(c3nccs3)CC2)no1` was 1.816%.
The value for `CN(C)C(=O)NCc1nnn2c1CN(CC1CCOCC1)CCC2.O=C(O)C(F)(F)F` was 4.127%; that for `O=C(NCC1CCOCC1)[C@H]1C[C@@H]2CCN(Cc3ccccc3)C[C@H]2O1.O=C(O)C(F)(F)F` was 108.7%.
In the case of `COc1c(CNCc2cccc(C(=O)N(C)C)c2)c(C)nn1C`, the “Percent Effect” value was 120.7%.
Consider `c1c[nH]c(-c2cn(CCSc3cnn[nH]3)nn2)n1`, for which the “Percent Effect” value was -6.5%.
On to `Cn1ccnc1C(O)(CCNCc1ccco1)C(F)(F)F` (configuration not stated), for which the “Percent Effect” value was -13.62%.
For the compound `O=S(=O)(Nc1cnn(C2CCOCC2)c1)c1ccc(Br)cc1`, the “Percent Effect” value worked out at 132.2%.
The value for `Cc1nn(C)c(C)c1C1CCCN1Cc1noc(C2CC2)n1` (configuration not stated) was 0.5745%; that for `CC1(Cc2ccc3c(c2)OCO3)CCCN(S(=O)(=O)N2CCOCC2)C1` (configuration not stated) was -4.077%.
Under `c1ccc2oc(C3CCN(Cc4ncon4)CC3)nc2c1` stands -12.07%; under `O=c1cc(-c2cccnc2)nc(-c2ccc(CN3CC[C@H](O)C3)cc2)[nH]1`, -0.3576%; under `CCOCCC(=O)N1CCCN(Cc2csc(CC)n2)CC1`, -3.622%.
As to `CCCn1nnnc1CSc1nccn1C`, the “Percent Effect” value is 1.571%.
Regarding `Cc1ccc(OCC2CCCN(Cc3ccc(CO)o3)C2)cc1` (configuration not stated), the “Percent Effect” value was -15.89%.
On to `Cn1cc(CNC2CCc3c(ccc(=O)n3C)C2)cn1` (configuration not stated), for which the “Percent Effect” value turned out to be 106.3%.
Turning to `Cl.NC(=O)C1CN(c2ccc(F)cc2)CCN1` (configuration not stated), the “Percent Effect” value turned out to be 113.5%.
The value for `O=C1CC(c2ccccc2)c2c(n3ccsc3nc2=O)N1` (configuration not stated) was 12.02%; that for `Cc1cc(C)nc(N2CCN(Cc3cc4n(n3)CCNC4)CC2)n1` was 3.043%; that for `Cc1cc(C)n(C2CN(CCC(N)=O)C2)n1` was 109.9%.
Under `Cc1ccc([C@@H]2CN(S(=O)(=O)c3cc(C)ccc3F)C[C@H]2N(C)C)cc1` stands -17.89%.
The value for `CCn1cc(CN(C)S(=O)(=O)c2ccc(Cl)cc2)cn1` was -0.8604%; that for `CN(Cc1ccccn1)C(=O)c1nn(C)c2c1CCN(CC1CC1)C2.O=C(O)C(F)(F)F.O=C(O)C(F)(F)F.O=C(O)C(F)(F)F` was -10.9%.
As to `O=c1[nH]c(-c2ccncc2)ncc1-c1ccnc(NC2CC2)n1`, the “Percent Effect” value is 114.3%.
As to `Cc1nc2n(n1)CC(NCCCc1nc(-c3cccs3)no1)CC2` (configuration not stated), the “Percent Effect” value was -18.09%.
Turning to `Cc1cc2n(n1)CC(CNCc1ccnc(-n3ccnc3C)c1)CN2` (configuration not stated), the “Percent Effect” value is recorded as -4.434%.
Take `Cc1ccc(CN2CCC3(CC2)CCN(C(=O)c2cccnc2)C3)o1.O=C(O)C(F)(F)F`: the “Percent Effect” value is reported as 93.46%.
Turning to `Cc1ccoc1C(=O)NC1CCN(Cc2cccc3c2OCCO3)CC1`, the “Percent Effect” value is on record as 4.934%.
Take `CCn1c(C2CCNCC2)nn(CCCc2ccccc2)c1=O`: the “Percent Effect” value is listed as 0.4782%.
For the compound `O=C(CN1CCN(CC2CCOc3ccccc3C2)CC1)N1CCCC1` (configuration not stated), the “Percent Effect” value is on record as 1.365%.
The value for `CC(O)CN1CCC(CNCCOCC(F)(F)F)CC1` (configuration not stated) was 8.822%; that for `CC(C)n1cc(CN2CCCN(C(=O)c3ccco3)CC2)cn1` was 13.14%; that for `COc1c(C2CCCN2C(=O)c2cnn(C)c2C2CC2)c(C)nn1C` (configuration not stated) was -4.592%.
The value for `COCCN1CC2(CCC1=O)CCN(Cc1cc(F)ccc1Cl)CC2` was 8.376%; that for `CN(CC(=O)NC(C)(C#N)C1CC1)Cc1nc2ccccc2n1C` (configuration not stated) was -1.45%.
The value for `CCC(O)CN1CCN(C(=O)c2csc(COC)n2)CC1` (configuration not stated) was -26.29%.
On to `CSCCC(NC(=O)c1ccc2ccccc2n1)C(=O)NC(C)C` (configuration not stated), for which the “Percent Effect” value is 0.7963%.
As for `c1ccc(OCC2CC3(CCN(Cc4ccncc4)CC3)CO2)nc1` (configuration not stated), the “Percent Effect” value was 4.031%.
The value for `COc1ccc(C)cc1-n1cnnc1CC1CCNCC1` was 5.267%.
The value for `O=C(c1c[nH]nc1-c1cccc(F)c1)N1CCNC(c2ccccc2)C1` (configuration not stated) was 39.59%.
As to `CCC(O)Cn1nc(CCSC)nc1-c1ccc2[nH]ccc2c1` (configuration not stated), the “Percent Effect” value is recorded as 4.032%.
As to `COCCN1CCCn2cnc(CNC3CCCC3)c2C1.Cl.Cl`, the “Percent Effect” value is -22.39%.
With `CCCn1cnnc1CNC(=O)C1COc2cc(OC)ccc2C1` (configuration not stated), the “Percent Effect” value was -15.52%.
`Cn1nccc1C(=O)N1CCCC2(CCN(c3ccsc3)C2=O)C1` (configuration not stated): the “Percent Effect” value worked out at 54.5%.
The value for `Cc1cc(C2CCCN2C(=O)NCc2cccc(F)c2)on1` (configuration not stated) was -2.715%; that for `Cc1cnn(C2CN(CC(O)c3ccc4c(c3)OCCO4)C2)c1` (configuration not stated) was -3.679%.
For the compound `CCc1nc(C2CCCN(C(=O)c3ccc4[nH]nnc4c3)C2)no1` (configuration not stated), the “Percent Effect” value is listed as 1.903%.
Under `CCN1CC(C(=O)NCc2noc(Cc3ccccc3)n2)CCC1=O` (configuration not stated) stands -8.005%.
For the compound `O=C1OCCN1CCNCC1(O)CCCN(CCC2CCCCC2)C1=O` (configuration not stated), the “Percent Effect” value is on record as 3.585%.
The value for `CCn1ccc(-c2cc(NCCCOc3cccc(C)c3)nc(C)n2)n1` was 179.6%; that for `Cc1nnc(CN(C)S(=O)(=O)c2ccc(Br)cc2Cl)n1C` was 5.813%; that for `Cc1cccc(COc2ccc(NC(=O)C(C)NC(N)=O)c(C)c2)c1` (configuration not stated) was -6.983%.
Under `Cc1nc(-c2cccc(N3CCC(N[C@@H]4CCOC4)CC3)c2)cs1` stands 61.49%.
Turning to `Cc1oc(-c2cccs2)nc1C(=O)N(C)C1(C#N)CCC1`, the “Percent Effect” value stood at 6.807%.
For `COc1cccc(CNc2cc(C)nc(-c3ccncc3)n2)c1OC`, the “Percent Effect” value came out at -14.13%.
With `O=C(NCc1cc[nH]n1)N(CCCO)C1CCc2ccccc21` (configuration not stated), the “Percent Effect” value worked out at 9.826%.
Under `CN(CCN1CCCCCC1)Cc1cnc(N)nc1` stands -0.8813%; under `Cc1cc(N(Cc2cccs2)C2CC2)n2nc(C(F)(F)F)nc2n1`, 103%.
In the case of `CCOCC(O)CN1CCN(C(=O)C2CC2)CC1` (configuration not stated), the “Percent Effect” value is 3.304%.
With `Cn1c(=O)c2cc(C(=O)NCc3ccccn3)ccc2n(C)c1=O`, the “Percent Effect” value was determined as 80.97%.
Consider `CCOC(=O)CC1CCCCN1C(=O)c1cnc(C)cn1` (configuration not stated), for which the “Percent Effect” value is reported as 6.285%.
As to `NCc1n[nH]c(=O)n1-c1ccccc1Oc1ccccc1`, the “Percent Effect” value turned out to be -5.025%.
Under `CNC(=O)N1CC[C@@H]2CN(Cc3cccc(Cl)c3)S(=O)(=O)[C@@H]2CC1` stands -6.007%; under `Cc1nc(C)n(CC2CCCN2CC(=O)Nc2cc(C(C)C)no2)n1` (configuration not stated), -1.165%.
